Measurements as given in PubChem BioAssay (EPA / NIEHS).
Calls of active or inactive are those of the source. The calls were made as follows: active = hit-call score of the fitted dose curve at least 0.9, where 1 is the maximum; inactive = score below 0.9.

Experiment: ATG_DR4_LXR_CIS: Attagene CIS-FACTORIAL HepG2 Assay for human Liver X Receptor (LXR), DR4 submotif (AID 2282929)
Conditions: HepG2 Attagene DR4 cis-reporter, mRNA transcription; actives raise or lower the signal
Experimental: ATG_CIS is a cell-based, multiplexed-readout assay that uses HepG2, a human liver cell line, with measurements taken at 24 hours after chemical dosing in a 24-well plate.ATG_DR4_LXR_CIS is one of 52 assay component(s) measured or calculated from the ATG_CIS assay. It is designed to make measurements of mRNA induction, a form of inducible reporter, as detected with fluorescence intensity signals by Reverse transcription polymerase chain reaction (RT-PCR) and Capillary electrophoresis technology.Data from the assay component ATG_DR4_LXR_CIS was analyzed into 1 assay endpoint. This assay endpoint, ATG_DR4_LXR_CIS, was analyzed with bidirectional fitting relative to DMSO as the negative control and baseline of activity. Using a type of inducible reporter, measures of mRNA for gain or loss-of-signal activity can be used to understand the reporter gene at the transcription factor-level as they relate to the gene NR1H2 and NR1H3. Furthermore, this assay endpoint can be referred to as a primary readout, because this assay has produced multiple assay endpoints where this one serves a reporter gene function. To generalize the intended target to other relatable targets, this assay endpoint is annotated to the nuclear receptor intended target family, where the subfamily is non-steroidal.
Human liver HepG2 cells are transiently transfected with multiple reporter transcription units (MRTUs) in 6-well plates using FuGene 6 reagent (Roche; 3 ml FuGene/1 mg DNA). The MRTU constructs are regulated by a cis-regulating element (promoter). […] A major difference between the CIS and TRANS system is that in CIS activities of endogenous TFs are measured, whereas the TRANS assay evaluates changes in activities of exogenous, chimeric NR-Gal4 proteins. […] At the end of 24 hour incubation, total RNA was isolated using TriZol reagent (Invitrogen). The isolated RNA is then reverse-transcribed using oligo(dT) primer and Mo-MLV reverse transcriptase (Invitrogen) with DNAse I (Ambion) treatment for 30 min. The one-tenth of the produced cDNA was amplified by PCR using Taq DNA polymerase (Invitrogen) and two reporter sequence-specific primers. The PCR products were fluorescently labeled by primer extension with 6-arboxyfluorescein (6-FAM) 5'-labeled reporter sequence-specific primer (2 min at 95 C, 20 s at 68 C and 10 min at 72 C) and these products were digested with 5U of HpaI (New England Biolabs) for 2h at 37 C. The fragments were purified using Qiaquick PCR columns (Qiagen), analyzed on an ABI 3130xL genetic analyzer (Applied Biosystems) with peak positions identified by using a set of X-rhodamine (ROX)-labeled MapMarker1000 molecular weight standards (BioVentures). The raw capillary electrophoresis data was processed using Attagraph software (Attagene).

| Compound | outcome | AC50 |
| --- | --- | --- |
| CCC1(C)NC(=O)NC1=O (stereo not given) | inactive | – |
| CCC1(c2ccccc2)C(=O)NCNC1=O | inactive | – |
| NC1CCCCC1N (stereo not given) | inactive | – |
| ClC(c1ccccc1)(c1ccccc1)c1ccccc1 | – | 5.95 µM (active) |
| CC[N+](C)(CC)CC | inactive | – |
| CCOc1ccc(NC(=O)CC(C)=O)cc1 | inactive | – |
| CC(C)C[C@H](NC(=O)OCC1c2ccccc2-c2ccccc21)C(=O)O | inactive | – |
| O=C(CS)OCCOC(=O)CS | – | 49.1 µM (active) |
| Cc1ccc(S(=O)(=O)Oc2ccc(N=Nc3ccc(-c4ccc(N=Nc5c(O)ccc6cc(S(=O)(=O)O)cc(S(=O)(=O)O)c56)c(C)c4)cc3C)cc2)cc1 | inactive | – |
| CC(C)(CO)[C@@H](O)C(=O)NCCC(=O)O | inactive | – |
| CC(CN=Cc1ccccc1O)N=Cc1ccccc1O (stereo not given) | inactive | – |
| O=C(O)c1cccnc1C(=O)O | inactive | – |
| CCOc1ccc(NC(=O)CC(C)O)cc1 (stereo not given) | inactive | – |
| COc1ccc(N)c([N+](=O)[O-])c1 | inactive | – |
| C/C=C(\C)C(=O)OCCc1ccccc1 | inactive | – |
| CCCOC(=O)c1c(Cl)c(Cl)c(Cl)c(Cl)c1C(=O)OCCC | – | 27 µM (active) |
| CCCCCCCCCCCCCCN(CCO)CCO | – | 13.8 µM (active) |
| CCCCC1CCC(O)CC1 (stereo not given) | inactive | – |
| CN(C)C(=O)Nc1ccc(Oc2ccc(Cl)cc2)cc1 | – | 72 µM (active) |
| Oc1ccc2cc(SSc3ccc4cc(O)ccc4c3)ccc2c1 | inactive | – |

| Compound | outcome | AC50 |
| --- | --- | --- |
| CC(=O)c1ccccn1 | inactive | – |
| CCCC(=O)OC(C)(C)Cc1ccccc1 | inactive | – |
| CCOC(=O)C(C#N)=C(c1ccccc1)c1ccccc1 | – | 29.6 µM (active) |
| CC1(C)C(=O)N(Cl)C(=O)N1Br | inactive | – |
| COc1ccc(CCO)cc1 | inactive | – |
| NC(=S)NNC(N)=S | inactive | – |
| O=C(O)CCCCCCCCC(=O)O | inactive | – |
| COC(CC(C)CCCC(C)(C)O)OC (stereo not given) | inactive | – |
| COc1ccc(CCN2CCC(Nc3nc4ccccc4n3Cc3ccc(F)cc3)CC2)cc1 | inactive | – |
| O=C(O)CNc1ccccc1 | inactive | – |
| CCc1ncc(C)[nH]1 | inactive | – |
| CC(=O)C1(C)CC2=C(CCCC2(C)C)CC1C (stereo not given) | – | 179 µM (active) |
| CCCCC(CC)COC(C)=O (stereo not given) | inactive | – |
| O=C(O)COCC(=O)O | inactive | – |
| O=C(c1ccccc1)C(O)c1ccccc1 (stereo not given) | inactive | – |
| Clc1cc(Cl)c(-c2c(Cl)c(Cl)cc(Cl)c2Cl)cc1Cl | – | 21.8 µM (active) |
| Cc1cccc(Nc2ccccc2)c1 | – | 67.5 µM (active) |
| C=CCOC(=O)CCCCCC | inactive | – |
| Brc1ccc(Br)c(Br)c1 | inactive | – |
| C=C(C)[C@H]1CC=C(C)C(=O)C1 | inactive | – |
